PLCb3 inh = human PLC-beta3 inhibitors, primary screen, biochemical, fluorescence; 1-phosphatidylinositol 4,5-bisphosphate phosphodiesterase beta-3 (Homo sapiens), Q01970; Purified PLC-beta3, fluorogenic substrate; inhibition, % at 12.2 µM; 370,000 compounds, 0.18% hits; AID 720704, 2013; in the data active = inhibition above about 11%;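 note: 0% = median of compound wells on plate and 100% = full blocker control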
GC-A act = GC-A stimulated cGMP production enhancers – HEK293 GC-A cells, cGMP TR-FRET, EC30 ANP, primary screen | Atrial natriuretic peptide receptor 1 (Homo sapiens), P16066 | 0% at EC30 ANP, 100% saturating ANP | activation, % at 10 µM | 370,000 compounds, 0.14% hits; in the data active = activation above about 40%
Rce1 inh = yeast Rce1p protease inhibitors, primary screen, biochemical, fluorescence, cell-free homogeneous. CAAX prenyl protease 2 (Saccharomyces cerevisiae (strain ATCC 204508 / S288c)), Q03530. 290,000 compounds, 0.27% hits. yeast membranes, quenched prenylated peptide cleavage fluorescence. calls only;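 active = fall in fluorescence gain of 50% or more versus controls, with final raw signal at or below 3038400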;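 note: plate controls were neutral control wells for no effect and wells lacking membranes for full effect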
PLC-gamma1 inh = PLC-gamma1 enzyme inhibitors, primary screen, biochemical, fluorescence, purified enzyme; 1-phosphatidylinositol 4,5-bisphosphate phosphodiesterase gamma-1 (Homo sapiens), P19174; fluorogenic substrate; inhibition, % at 12.2 µM; 370,000 compounds, 0.84% hits; in the data active = inhibition above about 9.5%
PfM18AAP inh = PfM18AAP inhibitors, malaria aminopeptidase, primary screen, biochemical, QFRET, recombinant enzyme; H-Glu-NHMec fluorogenic cleavage; M18 aspartyl aminopeptidase (Plasmodium falciparum 3D7); 290,000 compounds, 1.2% hits; inhibition, % at 7.35 µM; AID 1822, 2009;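 active = inhibition above the campaign mean inhibition over all tested compounds plus 3 SD, cut at about 28% in these data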;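 note: 0% = plate median of test compound wells and 100% = 2 mM ZnCl2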
NPR2 activator = human GC-B receptor activators, primary screen, HEK293 GC-B cells, cGMP TR-FRET, EC30 CNP; Atrial natriuretic peptide receptor 2 (Homo sapiens), P20594; 0% at EC30 CNP, 100% saturating CNP; activation, % at 10 µM; 370,000 compounds, 0.11% hits; AID 1920062, 2024;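 active = activation at 10 µM reaching about 35% in either raw or pattern-adjusted values, limit read from the data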
An asterisk follows results filed as active. Only some compounds are listed: those with a hit (about 2.2% of all), similar ones and a draw of the others.

Results for CCCCOCCCNC(=O)C[C@H]1C[C@@]2(C(=O)OC)C(=C[C@H](C(C)(C)C)O[C@@H]2C)N(CCC2=CCCCC2)C1=O ?
PLCb3 inh: 1; GC-A act: -7; PLC-gamma1 inh: 0; NPR2 activator: -10

What do the screens show for `Cn1c(NCC2CCCO2)nc2c1c(=O)n(Cc1ccccc1)c(=O)n2C` (stereo not given)?
PLCb3 inh: 4; GC-A act: 1; Rce1 inh: inactive; PLC-gamma1 inh: 0; PfM18AAP inh: -6; NPR2 activator: 7

How did CC(=O)OCCN1C(=O)c2ccc(-c3nc4ccccc4c(=O)o3)cc2C1=O do in these assays?
PLCb3 inh: 2; GC-A act: 47*; Rce1 inh: inactive; PLC-gamma1 inh: 3; NPR2 activator: 10

Results for Cc1cc(C)nc(Sc2ncnc(N)c2[N+](=O)[O-])n1 ?
PLCb3 inh: 0; GC-A act: 2; Rce1 inh: inactive; PLC-gamma1 inh: 5; PfM18AAP inh: 50*; NPR2 activator: 2

How did CC(=O)C1C(c2ccc(C)cc2)c2c(n[nH]c2C)CC1(C)O (stereo not given) do in these assays?
PLCb3 inh: 4; GC-A act: 5; Rce1 inh: inactive; PLC-gamma1 inh: 4; PfM18AAP inh: -3; NPR2 activator: 2

How did CC(=O)O[C@H]1[C@H](OC(C)=O)C[C@]2(OC(C)=O)C[C@H]1OC2=O do in these assays?
PLCb3 inh: -2; GC-A act: 0; PLC-gamma1 inh: 7; NPR2 activator: -4

Results for O=C(O)c1ccc(N/N=C/C=C/c2ccccc2[N+](=O)[O-])cc1 ?
PLCb3 inh: -1; GC-A act: -2; Rce1 inh: inactive; PLC-gamma1 inh: -1; PfM18AAP inh: 41*; NPR2 activator: 1

What do the screens show for `Cc1cccnc1Nc1nc(-c2ccc(F)cc2)cs1`?
PLCb3 inh: -1; GC-A act: -4; Rce1 inh: inactive; PLC-gamma1 inh: 7; PfM18AAP inh: -2; NPR2 activator: -3

How did O=C1CC(c2ccccc2)Cc2nc3ncnn3cc21 (stereo not given) do in these assays?
PLCb3 inh: -138; GC-A act: -3; Rce1 inh: inactive; PLC-gamma1 inh: -132; PfM18AAP inh: 28*; NPR2 activator: 6

Results for Cc1ccc2c(c1)sc[n+]2Cc1ccccc1 ?
PLCb3 inh: -1; GC-A act: 7; Rce1 inh: active; PLC-gamma1 inh: -1; PfM18AAP inh: 27; NPR2 activator: 2

Results for Cc1ccc(S(=O)(=O)NC2=C(N3CCN(Cc4ccccc4)CC3)C(=O)c3ccccc3C2=O)cc1 ?
PLCb3 inh: 4; GC-A act: -3; Rce1 inh: inactive; PLC-gamma1 inh: -1; PfM18AAP inh: 4; NPR2 activator: 0

What do the screens show for `CCOc1cc(/C=C2/C(=O)ON=C2C)ccc1OCc1ccccc1`?
PLCb3 inh: 2; GC-A act: 43*; Rce1 inh: inactive; PLC-gamma1 inh: -4; PfM18AAP inh: 10; NPR2 activator: 37*

Results for O=C(NNC(=O)c1cc2ccccc2cc1O)c1cccs1 ?
PLCb3 inh: -89; GC-A act: 4; Rce1 inh: inactive; PLC-gamma1 inh: -65; PfM18AAP inh: 29*; NPR2 activator: -6

Results for CCOC(=O)c1c(C)nc2ccc(Cl)cc2c1-c1ccccc1 ?
PLCb3 inh: 2; GC-A act: -10; Rce1 inh: inactive; PLC-gamma1 inh: 6; PfM18AAP inh: -12; NPR2 activator: -6

What do the screens show for `CCOC(=O)N1CCN(C(=O)C2CCN(C(=O)c3ccccc3C)CC2)CC1`?
PLCb3 inh: -16; GC-A act: 41*; PLC-gamma1 inh: -5; NPR2 activator: 18

Results for Cc1ccc(S(=O)(=O)NCC(c2ccco2)N2CCc3ccccc32)cc1 (stereo not given) ?
PLCb3 inh: -7; GC-A act: -18; Rce1 inh: inactive; PLC-gamma1 inh: -3; NPR2 activator: -16

How did CC1CCC2(CC1)CCC2NCc1ccc(Cl)cc1 (stereo not given) do in these assays?
PLCb3 inh: 1; GC-A act: -6; PLC-gamma1 inh: -2; NPR2 activator: -1

Results for CC(CCN1CCC(C(O)(c2ccccc2)c2ccccc2)CC1)Oc1ccc(F)cc1 (stereo not given) ?
PLCb3 inh: 3; GC-A act: -11; PLC-gamma1 inh: 2; NPR2 activator: -9

What do the screens show for `COC(=O)c1cc(-c2cccc(OCc3ccccc3)c2)c(=O)n2c1CCC2`?
PLCb3 inh: -21; GC-A act: 1; PLC-gamma1 inh: -13; NPR2 activator: -5

Results for COC(=O)CCC(=O)Nc1sc(Cc2ccccc2)c(C)c1C(N)=O ?
PLCb3 inh: 1; GC-A act: 21; Rce1 inh: inactive; PLC-gamma1 inh: -1; PfM18AAP inh: 12; NPR2 activator: 13

Results for COc1ccc2c(c1)CNC2CS(=O)(=O)NC1CCCC1 (stereo not given) ?
PLCb3 inh: -30; GC-A act: 2; PLC-gamma1 inh: -25; NPR2 activator: 0

Results for Cc1ccc(SCc2c(C(=O)N/N=C/c3ccccc3)nnn2-c2nonc2N)cc1 ?
PLCb3 inh: 7; GC-A act: -7; Rce1 inh: active; PLC-gamma1 inh: 4; PfM18AAP inh: 4; NPR2 activator: 0

What do the screens show for `CCC(=O)NC(c1ccc(C)cc1)c1cc([N+](=O)[O-])c2cccnc2c1O` (stereo not given)?
PLCb3 inh: 2; GC-A act: -5; Rce1 inh: inactive; PLC-gamma1 inh: 3; PfM18AAP inh: 9; NPR2 activator: 0

How did CN1c2ccccc2-c2nc3ccccc3n2C1c1cccs1 (stereo not given) do in these assays?
PLCb3 inh: inactive; GC-A act: -21; Rce1 inh: active; PLC-gamma1 inh: inactive; PfM18AAP inh: 4; NPR2 activator: -5

How did COc1ccc(C(=O)OCCCN(C)C2CN(Cc3cn(Cc4ccc([N+](=O)[O-])cc4)nn3)S(=O)(=O)C2)cc1OC (stereo not given) do in these assays?
PLCb3 inh: -5; GC-A act: 3; PLC-gamma1 inh: 2; NPR2 activator: 2

Results for O=C(NCc1ccco1)c1ccc(F)c(S(=O)(=O)N2CCCCC2)c1 ?
PLCb3 inh: 1; GC-A act: -3; PLC-gamma1 inh: 0; PfM18AAP inh: 11; NPR2 activator: 3

Results for CCn1cc(S(=O)(=O)c2ccc(OC)cc2)c(=O)c2cc(F)c(N3CCN(C)CC3)cc21 ?
PLCb3 inh: -80; GC-A act: 2; Rce1 inh: active; PLC-gamma1 inh: -46; PfM18AAP inh: 1; NPR2 activator: 0

Assay outcomes (PubChem)
